Here are results for 40 molecules from PubChem BioAssay (NCATS).

Records with an inconclusive call do not appear. Entries that show only a call come without a potency. Calls of active or inactive are those of the source. Calls follow the shape of the dose curve; as a rule, active = well fitted inhibition curve with a large enough effect; inconclusive = small, poorly fitted or top-dose-only effect; inactive = no such curve, though single readings can be large or run the other way.
Potency is read from the fitted curve at half-maximal effect.

This experiment in a line: qHTS for Inhibitors of the Aldehyde Dehydrogenase Family (ALDH1A2, ALDH1A3, ALDH2, ALDH3A1) (AID 2061307). Also: nearly all actives have a fitted effect of over 50% in size. As to potency: test system not described further here. The following applies: ALDH inhibition qHTS; series mostly up to 50.3 µM.
On to `CC(C)(C)OC(=O)NC1CCN(c2nc(Br)cs2)CC1`, for which the Potency entry was “inactive”.
The figure for `O=C(Nc1nnc(-c2ccccn2)o1)c1ccc(Cl)cc1Cl` is 12.7 µM (active); for `N#Cc1ccc(C(=O)Nc2nnc(C3=COCCO3)o2)cc1` it is “inactive”; for `CCc1ccc(NC(=O)Cn2c(=O)n(-c3ccccc3)c(=O)c3ccc(C(=O)NCc4ccc5c(c4)OCO5)cc32)cc1` it is “inactive”.
`O=C(c1cnc(N2CCCCC2)c2ccccc12)N1CCN(c2ccc(Cl)cc2)CC1`: the Potency result is “inactive”.
Regarding `N#CCc1c(Cc2ccc(S(N)(=O)=O)cc2)c(-c2ccccc2)nn1-c1nc(C(=O)O)cs1`, the Potency entry is “inactive”.
On to `CC(Sc1nc2nn(C3COC3)cc2c(=O)n1-c1ccccc1)c1ccccc1` (stereo not given), for which the Potency result was “inactive”.
On to `Oc1ccc(N2CCN(Cc3ccc(OCCCN4CCCCC4)cc3)CC2)cc1`, for which the Potency result is “inactive”.
Consider `COC(=O)c1ccc(CN2CCC(N(CCc3ccccc3)Cc3ccccc3)CC2)cc1`, for which the Potency result was “inactive”.
With `CSc1ncc(CNc2cc([N+](=O)[O-])ccc2C)c(N)n1`, the Potency is 17.8 µM (active).
Under `CC(=O)Nc1ccc(NC(=O)c2cc(=O)c3ccccc3o2)cc1` stands “inactive”; under `O=S(=O)(c1ccccc1)N1CCC(N(CCc2ccccc2)Cc2ccccc2)CC1`, 0.708 µM (active).
Take `C=Cc1cc(NC(=O)CN)cc(-c2nn3c(=O)cc(N4CCNCC4)nc3s2)c1`: the Potency entry is “inactive”.
With `Cc1ccc(S(=O)(=O)Nc2ccc(O)c3ccccc23)c(C)c1`, the Potency was 14.2 µM (active).
Regarding `COC(=O)c1ccc(NC(=O)CN(c2cccc(C(F)(F)F)c2)S(C)(=O)=O)cc1`, the Potency result was “inactive”.
Consider `Cc1ccc(-c2cc(C(=O)O)c3cccc(C)c3n2)cc1`, for which the Potency is 7.12 µM (active).
Regarding `O=C([C@H](NS(=O)(=O)c1ccc2[nH]c(=O)ccc2c1)c1ccc(F)cc1)N(Cc1ccco1)Cc1cccs1`, the Potency is 25.2 µM (active).
The entry for `CCc1cccc(CC)c1-n1c(C)c(C(=O)NC2CC2)cc(-c2nc(-c3ccc(Cl)cc3)cs2)c1=O` is “inactive”.
Under `COc1ccc2c(c1)CCNC2Cc1ccc(OC)c(O)c1` (stereo not given) stands “inactive”; under `COc1ccc(C(N)=O)cc1NC(=O)c1ccn(-c2ccc(F)cc2)n1`, “inactive”; under `O=C1Cc2cc(S(=O)(=O)N3CCN(c4ccc(C(=O)O)cc4)CC3)ccc2N1`, “inactive”.
Turning to `Cc1nn(CC(=O)N2CCN(c3cccc(C(F)(F)F)c3)CC2)c(=O)c2cc3sccc3n12`, the Potency result is “inactive”.
With `COc1ccccc1Nc1ccc2c(O)cc(S(=O)(=O)O)cc2c1`, the Potency was 31.6 µM (active).
On to `Cc1c(P(=S)(c2ccccc2)c2ccccc2)[n+]2ccccc2n1C/C=C/c1ccc2ccccc2c1`, for which the Potency is 3.55 µM (active).
With `COc1ccc(CCNC(=O)c2ccc3nnc(-c4ccc([S+](C)(=O)[O-])cc4)n3c2)cc1`, the Potency entry is “inactive”.
Under `Cc1ccccc1C(=O)n1ccc2cc(-c3cccc(NC(=O)Cc4ccccc4)n3)cnc21` stands “inactive”.
Under `CCN1C(=O)c2ccccc2S(=O)c2ccc(C(=O)NCc3ccccc3Cl)cc21` (stereo not given) stands 12.7 µM (active); under `O=C(Nc1ccccc1F)c1nc(S(=O)(=O)Cc2ccccc2F)ncc1Cl`, 3.16 µM (active); under `CCN1C(=O)c2ccccc2S(=O)c2ccc(C(=O)NCc3cccc(-c4ccccc4)c3)cc21` (stereo not given), 22.5 µM (active).
On to `Cc1sc(-n2nc(-c3ccccc3)c(Cc3ccc(S(N)(=O)=O)cc3)c2N)nc1C(=O)O`, for which the Potency result is “inactive”.
The figure for `CCCCn1cnc2cc(NCc3ccc(OCC)cc3)ccc21` is 5.04 µM (active); for `Cc1sc(NC(=O)Cc2ccc3c(c2)OCO3)nc1-c1ccc2c(c1)CCN2C(=O)c1cncn1C` it is 7.94 µM (active).
Under `CC(NC(=O)c1ccco1)c1nc(-c2ccccc2)no1` (stereo not given) stands “inactive”.
Under `COC(=O)c1ccc(CNc2ncnc3ccccc23)cc1` stands 0.708 µM (active); under `CC(C)C(=O)OCc1ccc(-c2nn(Cc3ccccc3)c3ccccc23)o1`, “inactive”.
As for `O=C(Nc1ccc(C(=O)N2CCCC2)cc1)c1cccc(Cl)c1`, the Potency result is “inactive”.
The figure for `O=C(c1ccc2ccccc2c1)c1no[n+]([O-])c1C(=O)c1ccc2ccccc2c1` is 5.04 µM (active); for `OCC1CCN(c2ccc3cc(Br)ccc3n2)CC1` it is 8.91 µM (active); for `CCOC(=O)c1c(C)n(-c2ccc(OC)cc2)c2ccc(O)cc12` it is “inactive”.
The entry for `COc1ccc(-n2c(C)c(C(C)=O)c3cc(OC(=O)c4ccco4)ccc32)cc1` is “inactive”.
